Data: the supplement of paper PMC6805474

Experiments:
[1] = test system: Schistosoma mansoni schistosomula (LE); assay: XTT viability relative to DMSO control; higher = more viable (less active); conditions: 72 h; 10 µM
Experimental: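 XTT/PMS was then added for a further 24 h (72 h total) and A450 was read. % viability = (sample - heat-killed control)/(DMSO control - heat-killed control) x 100, from duplicate wells in two independent experiments.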

[2] = test system: Schistosoma mansoni schistosomula (NMRI); assay: phenotypic severity score (0-4); higher = more antischistosomal effect, active = 2 or more; conditions: 10 µM
[3] = test system: Schistosoma mansoni schistosomula (Liberian); assay: drug effect (1 - score/DMSO control score) (fraction); higher = more antischistosomal effect, active = 0.5 or more; extreme values may be limits of the assay; conditions: 10 µM
Outline: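 Drug effect was calculated by comparing the mean score of the test wells with the mean score of the DMSO wells, and any negative value was set to zero. Duplicate wells of 50 Liberian-strain S. mansoni schistosomula, mechanically transformed from cercariae and pre-incubated at least 12 h, received 10 µM compound in Medium 199 with 5% FCS at 37 °C, 5% CO2, with 0.1% DMSO in the comparison wells. Visual scoring at 10× took place at 24, 48 and 72 h on a quarter-point scale from 3 (normal) to 0 (dead), and a plate counted only if its DMSO wells averaged at least 2.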
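For phenotypic severity score (0-4) in this document: visual microscopic scoring of shape, motility and density changes versus 0.5% DMSO solvent controls, one point per descriptor, degeneracy or death scored 4, mean of duplicate wells.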

O=C(Nc1c(O)cccc1-c1nc2c(C(=O)O)cccc2o1)c1cc(-c2ccccc2)on1
XTT viability [1]: 80.2% | phenotypic severity score ([2]; 24 h): 0 (inactive) | phenotypic severity score ([2]; 48 h): 0 (inactive) | phenotypic severity score ([2]; 72 h): 0 (inactive) | drug effect ([3]; 24 h): 0.05 (inactive) | drug effect ([3]; 48 h): 0.027 (inactive) | drug effect ([3]; 72 h): 0.0303 (inactive)

O=C(NC1CC1)c1ccc(N2CCOc3ccc(Cl)cc32)s1
XTT viability [1]: 83.5% | phenotypic severity score ([2]; 24 h): 0 (inactive) | phenotypic severity score ([2]; 48 h): 0 (inactive) | phenotypic severity score ([2]; 72 h): 0 (inactive) | drug effect ([3]; 24 h): 0.35 (inactive) | drug effect ([3]; 48 h): 0.459 (inactive) | drug effect ([3]; 72 h): 0.5 (active)

c1ccc(Oc2ccc(-c3cncc(-c4ccc5[nH]ccc5c4)n3)cc2)cc1
XTT viability [1]: 3.06% | phenotypic severity score ([2]; 24 h): 0 (inactive) | phenotypic severity score ([2]; 48 h): 0 (inactive) | phenotypic severity score ([2]; 72 h): 2 (active) | drug effect ([3]; 24 h): 0.6 (active) | drug effect ([3]; 48 h): 1 (active) | drug effect ([3]; 72 h): 1 (active)

COc1cccc(-c2cc3c(Nc4cccnc4)nccc3[nH]2)c1
XTT viability [1]: 104% | phenotypic severity score ([2]; 24 h): 0 (inactive) | phenotypic severity score ([2]; 48 h): 0 (inactive) | phenotypic severity score ([2]; 72 h): 0 (inactive) | drug effect ([3]; 24 h): 0.1 (inactive) | drug effect ([3]; 48 h): 0.135 (inactive) | drug effect ([3]; 72 h): 0.152 (inactive)

Clc1cccc(CO[C@H]2CCc3ccccc3[C@@H]2n2ccnn2)c1
XTT viability [1]: 80.7% | phenotypic severity score ([2]; 24 h): 3 (active) | phenotypic severity score ([2]; 48 h): 4 (active) | phenotypic severity score ([2]; 72 h): 4 (active) | drug effect ([3]; 24 h): < 0 (inactive) | drug effect ([3]; 48 h): 0.1 (inactive) | drug effect ([3]; 72 h): 0.158 (inactive)

Clc1ccc(Cl)c(CO[C@H]2CCCC[C@@H]2n2ccnc2)c1
XTT viability [1]: 109% | phenotypic severity score ([2]; 24 h): 0 (inactive) | phenotypic severity score ([2]; 48 h): 0 (inactive) | phenotypic severity score ([2]; 72 h): 0 (inactive) | drug effect ([3]; 24 h): 0.2 (inactive) | drug effect ([3]; 48 h): 0.167 (inactive) | drug effect ([3]; 72 h): 0.25 (inactive)

CC(c1cc(Cl)cc(Cl)c1)N(C)c1ncc2c(N)nc(N)nc2n1 (centres undefined)
XTT viability [1]: 42.2% | phenotypic severity score ([2]; 24 h): 0 (inactive) | phenotypic severity score ([2]; 48 h): 0 (inactive) | phenotypic severity score ([2]; 72 h): 0 (inactive) | drug effect ([3]; 24 h): < 0 (inactive) | drug effect ([3]; 48 h): < 0 (inactive) | drug effect ([3]; 72 h): 0.167 (inactive)

Cc1cccc(-c2nc(Nc3ccncn3)c3sccc3n2)n1
XTT viability [1]: 39.9% | phenotypic severity score ([2]; 24 h): 1 (inactive) | phenotypic severity score ([2]; 48 h): 3 (active) | phenotypic severity score ([2]; 72 h): 4 (active) | drug effect ([3]; 24 h): 0.405 (inactive) | drug effect ([3]; 48 h): 0.667 (active) | drug effect ([3]; 72 h): 0.75 (active)

CNC(=O)C1Cc2ccccc2N1C(=O)Cc1ccc(F)cc1 (centres undefined)
XTT viability [1]: 84.2% | phenotypic severity score ([2]; 24 h): 0 (inactive) | phenotypic severity score ([2]; 48 h): 0 (inactive) | phenotypic severity score ([2]; 72 h): 0 (inactive) | drug effect ([3]; 24 h): 0.227 (inactive) | drug effect ([3]; 48 h): 0.2 (inactive) | drug effect ([3]; 72 h): 0.236 (inactive)

CCn1ncc2c(NC3CCOCC3)c(CNC(=O)c3ccnn3C)c(C)nc21
XTT viability [1]: 92.5% | phenotypic severity score ([2]; 24 h): 0 (inactive) | phenotypic severity score ([2]; 48 h): 0 (inactive) | phenotypic severity score ([2]; 72 h): 0 (inactive) | drug effect ([3]; 24 h): 0.05 (inactive) | drug effect ([3]; 48 h): 0.0811 (inactive) | drug effect ([3]; 72 h): 0.0303 (inactive)

Clc1cccc(C(c2ccc(CN3CCNCC3)cc2)n2ccnc2)c1 (centres undefined)
XTT viability [1]: 76.1% | phenotypic severity score ([2]; 24 h): 1 (inactive) | phenotypic severity score ([2]; 48 h): 1 (inactive) | phenotypic severity score ([2]; 72 h): 4 (active) | drug effect ([3]; 24 h): 0.405 (inactive) | drug effect ([3]; 48 h): 0.667 (active) | drug effect ([3]; 72 h): 0.875 (active)

Cn1c(=O)c2c(S(C)(=O)=O)snc2n(C)c1=O
XTT viability [1]: -0.448% | phenotypic severity score ([2]; 24 h): 4 (active) | phenotypic severity score ([2]; 48 h): 4 (active) | phenotypic severity score ([2]; 72 h): 4 (active) | drug effect ([3]; 24 h): 1 (active) | drug effect ([3]; 48 h): 1 (active) | drug effect ([3]; 72 h): 1 (active)

c1ccc(Oc2ccc(-c3cc(N4CCNCC4)[nH]n3)cc2)cc1
XTT viability [1]: 25.2% | phenotypic severity score ([2]; 24 h): 2 (active) | phenotypic severity score ([2]; 48 h): 2 (active) | phenotypic severity score ([2]; 72 h): 2 (active) | drug effect ([3]; 24 h): 0.05 (inactive) | drug effect ([3]; 48 h): 0.15 (inactive) | drug effect ([3]; 72 h): 0.444 (inactive)

O=C(N[C@H](Cc1ccccc1)C(=O)Nc1ccccc1N1CCOCC1)c1cccs1
XTT viability [1]: 129% | phenotypic severity score ([2]; 24 h): 0 (inactive) | phenotypic severity score ([2]; 48 h): 0 (inactive) | phenotypic severity score ([2]; 72 h): 0 (inactive) | drug effect ([3]; 24 h): 0.2 (inactive) | drug effect ([3]; 48 h): 0.167 (inactive) | drug effect ([3]; 72 h): 0.188 (inactive)

O=C(NCCN1CCCC1)c1cc(NCCN2CCOCC2)nc2ccc(Cl)cc12
XTT viability [1]: 146% | phenotypic severity score ([2]; 24 h): 0 (inactive) | phenotypic severity score ([2]; 48 h): 0 (inactive) | phenotypic severity score ([2]; 72 h): 0 (inactive) | drug effect ([3]; 24 h): 0.15 (inactive) | drug effect ([3]; 48 h): 0.222 (inactive) | drug effect ([3]; 72 h): 0.438 (inactive)

CCCc1ccc(S(=O)(=O)Nc2ccc(CN3CCN(CC4CC4)CC3)cc2)cc1
XTT viability [1]: 108% | phenotypic severity score ([2]; 24 h): 0 (inactive) | phenotypic severity score ([2]; 48 h): 0 (inactive) | phenotypic severity score ([2]; 72 h): 0 (inactive) | drug effect ([3]; 24 h): 0.15 (inactive) | drug effect ([3]; 48 h): 0.167 (inactive) | drug effect ([3]; 72 h): 0.375 (inactive)

COCC(C)NC(=O)CSc1ncnc2sc(-c3ccccc3)cc12 (centres undefined)
XTT viability [1]: 93.6% | phenotypic severity score ([2]; 24 h): 0 (inactive) | phenotypic severity score ([2]; 48 h): 0 (inactive) | phenotypic severity score ([2]; 72 h): 0 (inactive) | drug effect ([3]; 24 h): 0.1 (inactive) | drug effect ([3]; 48 h): 0.135 (inactive) | drug effect ([3]; 72 h): 0.111 (inactive)
